# Results from PubChem BioAssay (EPA / NIEHS).
# Active and inactive are the calls of the source. How the source made its calls: active means hit-call score of the fitted dose curve at least 0.9, where 1 is the maximum; inactive means score below 0.9.
# Read-out: Tumor necrosis factor receptor superfamily member 6 (Homo sapiens) (UniProt P25445)
# Assay: LTEA_HepaRG_FAS: Life Technologies and Expression Analysis (LTEA) Assay for Fas cell surface death receptor (FAS) using HepaRG (AID 2283447)
# Conditions: mRNA level, 48 h; actives raise or lower the signal
# Method in brief: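 FAS transcript level was measured by TaqMan qRT-PCR against three housekeeping genes after 48 h chemical exposure. Cells were HepaRG, 0.5% DMSO vehicle, with a top concentration of 100 uM and half-log dilutions over eight points, in duplicate.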
# Fatty acid synthase (Homo sapiens), sequence (P49327 whole entry, looked up): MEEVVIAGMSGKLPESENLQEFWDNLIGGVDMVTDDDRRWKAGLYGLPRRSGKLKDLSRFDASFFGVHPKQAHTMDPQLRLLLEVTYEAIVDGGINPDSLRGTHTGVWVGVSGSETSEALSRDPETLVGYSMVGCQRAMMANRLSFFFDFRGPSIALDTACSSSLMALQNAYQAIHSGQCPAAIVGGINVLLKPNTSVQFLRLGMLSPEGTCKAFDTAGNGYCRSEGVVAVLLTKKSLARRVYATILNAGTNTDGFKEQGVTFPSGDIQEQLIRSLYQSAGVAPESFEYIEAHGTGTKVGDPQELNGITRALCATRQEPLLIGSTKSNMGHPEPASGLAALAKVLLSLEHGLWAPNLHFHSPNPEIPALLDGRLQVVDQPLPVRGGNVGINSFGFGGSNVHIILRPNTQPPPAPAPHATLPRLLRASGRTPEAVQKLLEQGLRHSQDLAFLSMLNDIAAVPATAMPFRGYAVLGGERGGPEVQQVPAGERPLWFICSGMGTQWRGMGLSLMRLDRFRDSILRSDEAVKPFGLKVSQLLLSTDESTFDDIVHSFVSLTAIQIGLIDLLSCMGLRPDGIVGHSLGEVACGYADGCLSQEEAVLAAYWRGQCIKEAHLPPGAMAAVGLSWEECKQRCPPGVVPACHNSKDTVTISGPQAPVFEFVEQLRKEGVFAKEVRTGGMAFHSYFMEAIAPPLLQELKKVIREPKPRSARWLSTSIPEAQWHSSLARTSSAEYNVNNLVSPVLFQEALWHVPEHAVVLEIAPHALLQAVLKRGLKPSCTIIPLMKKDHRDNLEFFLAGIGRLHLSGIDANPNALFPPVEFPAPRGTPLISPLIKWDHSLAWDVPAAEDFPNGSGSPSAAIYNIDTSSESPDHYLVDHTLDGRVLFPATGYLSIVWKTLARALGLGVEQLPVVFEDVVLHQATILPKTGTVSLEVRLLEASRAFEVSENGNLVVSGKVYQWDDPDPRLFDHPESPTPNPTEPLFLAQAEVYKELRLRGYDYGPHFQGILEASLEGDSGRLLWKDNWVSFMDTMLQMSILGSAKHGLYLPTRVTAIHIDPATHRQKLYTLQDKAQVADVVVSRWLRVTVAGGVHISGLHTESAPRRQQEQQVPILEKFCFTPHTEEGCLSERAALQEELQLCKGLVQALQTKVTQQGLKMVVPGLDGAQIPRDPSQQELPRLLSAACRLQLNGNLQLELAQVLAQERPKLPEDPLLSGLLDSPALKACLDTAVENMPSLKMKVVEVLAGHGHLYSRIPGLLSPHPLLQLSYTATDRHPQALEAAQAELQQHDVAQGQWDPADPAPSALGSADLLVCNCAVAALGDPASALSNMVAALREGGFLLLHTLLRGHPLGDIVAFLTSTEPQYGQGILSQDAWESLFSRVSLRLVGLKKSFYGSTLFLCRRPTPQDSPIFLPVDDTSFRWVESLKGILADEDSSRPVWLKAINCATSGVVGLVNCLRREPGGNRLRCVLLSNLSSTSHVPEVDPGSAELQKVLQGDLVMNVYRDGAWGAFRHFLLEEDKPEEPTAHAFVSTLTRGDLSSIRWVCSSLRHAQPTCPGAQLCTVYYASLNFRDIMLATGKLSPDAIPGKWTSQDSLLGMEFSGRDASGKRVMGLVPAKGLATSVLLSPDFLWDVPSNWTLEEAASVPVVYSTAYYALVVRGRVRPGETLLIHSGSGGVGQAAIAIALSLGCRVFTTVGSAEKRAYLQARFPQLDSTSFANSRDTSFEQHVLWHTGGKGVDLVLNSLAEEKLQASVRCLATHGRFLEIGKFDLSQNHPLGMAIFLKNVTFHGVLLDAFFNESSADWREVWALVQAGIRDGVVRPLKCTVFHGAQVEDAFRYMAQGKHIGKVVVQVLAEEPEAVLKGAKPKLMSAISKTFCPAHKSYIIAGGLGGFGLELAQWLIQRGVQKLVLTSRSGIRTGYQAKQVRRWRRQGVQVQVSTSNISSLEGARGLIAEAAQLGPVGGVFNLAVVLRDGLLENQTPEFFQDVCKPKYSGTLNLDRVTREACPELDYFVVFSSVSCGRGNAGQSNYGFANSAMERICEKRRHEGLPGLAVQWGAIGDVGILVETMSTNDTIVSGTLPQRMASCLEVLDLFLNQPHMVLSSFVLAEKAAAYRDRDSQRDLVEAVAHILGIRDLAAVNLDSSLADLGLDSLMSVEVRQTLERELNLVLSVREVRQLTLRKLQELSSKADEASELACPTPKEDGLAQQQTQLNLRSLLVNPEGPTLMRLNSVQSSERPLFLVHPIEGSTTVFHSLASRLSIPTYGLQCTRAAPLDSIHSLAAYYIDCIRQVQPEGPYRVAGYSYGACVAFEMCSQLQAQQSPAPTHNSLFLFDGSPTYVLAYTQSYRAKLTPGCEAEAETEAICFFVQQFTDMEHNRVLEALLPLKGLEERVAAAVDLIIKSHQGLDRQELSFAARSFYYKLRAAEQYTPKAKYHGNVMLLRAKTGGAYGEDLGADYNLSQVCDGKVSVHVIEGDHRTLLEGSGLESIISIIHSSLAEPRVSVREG
SMILES,outcome,AC50
COCCOCCOCCOC,inactive,
O=C(NS(=O)(=O)/C=C/c1ccccc1)c1ccc(F)cc1Cl,inactive,
CNCc1ccc(NC(=O)c2c[nH]c3c2C(=O)CCC3)cc1,inactive,
C1=CCCC=CCCC=CCC1,inactive,
CC[C@H]1OC(=O)[C@H](C)[C@@H](O[C@H]2C[C@@](C)(OC)[C@@H](O)[C@H](C)O2)[C@H](C)[C@@H](O[C@@H]2O[C@H](C)C[C@H](N(C)C)[C@H]2O)[C@](C)(O)C[C@@H](C)C(=O)[C@H](C)[C@@H](O)[C@]1(C)O,inactive,
Cn1c(=O)c2c(ncn2C)n(C)c1=O,inactive,
CC(O)CN(CCN(CC(C)O)CC(C)O)CC(C)O (configuration not stated),inactive,
CC(=O)OCCC(C)C,inactive,
CC(C)=CCC/C(C)=C/CO,inactive,
CC1(C)C(=O)N(Br)C(=O)N1Br,inactive,
CCOC(=O)CC(CC(=O)OCC)(OC(C)=O)C(=O)OCC,inactive,
O=C1CCC(N2C(=O)c3ccccc3C2=O)C(=O)N1 (configuration not stated),inactive,
CCCCC(CC)COC(=O)c1ccc(C(=O)OCC(CC)CCCC)cc1 (configuration not stated),inactive,
CCNc1ccccc1,inactive,
O=c1n(CC2CO2)c(=O)n(CC2CO2)c(=O)n1CC1CO1 (configuration not stated),,89.1 µM (active)
CCn1nc(Cc2ccccc2)cc1C1CCN(C[C@H]2C[C@H](N(C)[C@@H](C(=O)O)C(C)C)C[C@@H]2c2cccc(F)c2)CC1,inactive,
CCCN(C1CCN(C(=O)C2CCNCC2)CC1)[C@@H]1CCc2ccc(OC)cc2C1,inactive,
O=C(O)c1cc(N=Nc2ccc(S(=O)(=O)Nc3ccccn3)cc2)ccc1O,inactive,
C1N2CN3CN1CN(C2)C3,inactive,
CC(C)=CCC/C(C)=C\CO,inactive,
Clc1nc(Cl)c(Cl)c(Cl)c1Cl,inactive,
CCCCC(CC)COC(=O)CCCCCCCCC(=O)OCC(CC)CCCC (configuration not stated),inactive,
Cn1cnc([N+](=O)[O-])c1Sc1ncnc2nc[nH]c12,inactive,
O=C(O)c1cccc(Oc2ccccc2)c1,inactive,
CC/C(=C\C(=N/O)C(N)=O)C(C)[N+](=O)[O-] (configuration not stated),inactive,
Cc1ccc(C)c(O)c1,inactive,
O=C(O)CCN(C1(C(=O)NO)CCCC1)S(=O)(=O)c1ccc(Oc2ccc(F)cc2)cc1,inactive,
O=C(CCCCCCCCc1cccnc1)N1CCC(C=C(c2ccccc2)c2ccccc2)CC1,,50 µM (active)
O=C1OC(=O)C2C3C=CC(C3)C12 (configuration not stated),inactive,

# Read-out: Fatty acid synthase (Homo sapiens) (UniProt P49327)
# Assay: LTEA_HepaRG_FASN: Life Technologies and Expression Analysis (LTEA) Assay for Fatty Acid Synthase (FASN) using HepaRG (AID 2283448);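 on AC50: differentiated human HepaRG liver cells in serum-free induction medium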
# Conditions: mRNA level, 48 h; actives raise or lower the signal
# Method in brief: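 HepaRG, 48 h exposure, 8-pt half-log series top 100 uM, 0.5% DMSO vehicle, duplicates. Readout: FASN transcript by Fluidigm qRT-PCR; housekeeping-normalized; bidirectional curve fit vs DMSO baseline.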
SMILES,outcome,AC50
COCCOCCOCCOC,inactive,
O=C(NS(=O)(=O)/C=C/c1ccccc1)c1ccc(F)cc1Cl,inactive,
CNCc1ccc(NC(=O)c2c[nH]c3c2C(=O)CCC3)cc1,inactive,
C1=CCCC=CCCC=CCC1,inactive,
CC[C@H]1OC(=O)[C@H](C)[C@@H](O[C@H]2C[C@@](C)(OC)[C@@H](O)[C@H](C)O2)[C@H](C)[C@@H](O[C@@H]2O[C@H](C)C[C@H](N(C)C)[C@H]2O)[C@](C)(O)C[C@@H](C)C(=O)[C@H](C)[C@@H](O)[C@]1(C)O,inactive,
Cn1c(=O)c2c(ncn2C)n(C)c1=O,inactive,
CC(O)CN(CCN(CC(C)O)CC(C)O)CC(C)O (configuration not stated),,12.4 µM (active)
CC(=O)OCCC(C)C,inactive,
CC(C)=CCC/C(C)=C/CO,inactive,
CC1(C)C(=O)N(Br)C(=O)N1Br,inactive,
CCOC(=O)CC(CC(=O)OCC)(OC(C)=O)C(=O)OCC,inactive,
O=C1CCC(N2C(=O)c3ccccc3C2=O)C(=O)N1 (configuration not stated),inactive,
CCCCC(CC)COC(=O)c1ccc(C(=O)OCC(CC)CCCC)cc1 (configuration not stated),inactive,
CCNc1ccccc1,inactive,
O=c1n(CC2CO2)c(=O)n(CC2CO2)c(=O)n1CC1CO1 (configuration not stated),inactive,
CCn1nc(Cc2ccccc2)cc1C1CCN(C[C@H]2C[C@H](N(C)[C@@H](C(=O)O)C(C)C)C[C@@H]2c2cccc(F)c2)CC1,inactive,
CCCN(C1CCN(C(=O)C2CCNCC2)CC1)[C@@H]1CCc2ccc(OC)cc2C1,,80.6 µM (active)
O=C(O)c1cc(N=Nc2ccc(S(=O)(=O)Nc3ccccn3)cc2)ccc1O,inactive,
C1N2CN3CN1CN(C2)C3,inactive,
CC(C)=CCC/C(C)=C\CO,inactive,
Clc1nc(Cl)c(Cl)c(Cl)c1Cl,inactive,
CCCCC(CC)COC(=O)CCCCCCCCC(=O)OCC(CC)CCCC (configuration not stated),inactive,
Cn1cnc([N+](=O)[O-])c1Sc1ncnc2nc[nH]c12,inactive,
O=C(O)c1cccc(Oc2ccccc2)c1,inactive,
CC/C(=C\C(=N/O)C(N)=O)C(C)[N+](=O)[O-] (configuration not stated),inactive,
Cc1ccc(C)c(O)c1,inactive,
O=C(O)CCN(C1(C(=O)NO)CCCC1)S(=O)(=O)c1ccc(Oc2ccc(F)cc2)cc1,inactive,
O=C(CCCCCCCCc1cccnc1)N1CCC(C=C(c2ccccc2)c2ccccc2)CC1,,50 µM (active)
O=C1OC(=O)C2C3C=CC(C3)C12 (configuration not stated),inactive,

# Read-out: Cyclin D2 (CCND2), CCND2 (gene 894)
# Assay: LTEA_HepaRG_CCND2: Life Technologies and Expression Analysis (LTEA) Assay for Cyclin D2 (CCND2) using HepaRG (AID 2283449)
# Conditions: mRNA level, 48 h; actives raise or lower the signal
# Method in brief: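 CCND2 transcript levels, quantified by qRT-PCR and normalised to three housekeeping genes, were fitted bidirectionally against 0.5% DMSO. HepaRG cultures were dosed 48 h in duplicate with an 8-point half-log series up to 100 uM.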
row,SMILES,outcome
1,COCCOCCOCCOC,inactive
2,O=C(NS(=O)(=O)/C=C/c1ccccc1)c1ccc(F)cc1Cl,inactive
3,CNCc1ccc(NC(=O)c2c[nH]c3c2C(=O)CCC3)cc1,inactive
4,C1=CCCC=CCCC=CCC1,inactive
5,CC[C@H]1OC(=O)[C@H](C)[C@@H](O[C@H]2C[C@@](C)(OC)[C@@H](O)[C@H](C)O2)[C@H](C)[C@@H](O[C@@H]2O[C@H](C)C[C@H](N(C)C)[C@H]2O)[C@](C)(O)C[C@@H](C)C(=O)[C@H](C)[C@@H](O)[C@]1(C)O,inactive
6,Cn1c(=O)c2c(ncn2C)n(C)c1=O,inactive
7,CC(O)CN(CCN(CC(C)O)CC(C)O)CC(C)O (configuration not stated),inactive
8,CC(=O)OCCC(C)C,inactive
9,CC(C)=CCC/C(C)=C/CO,inactive
10,CC1(C)C(=O)N(Br)C(=O)N1Br,inactive
11,CCOC(=O)CC(CC(=O)OCC)(OC(C)=O)C(=O)OCC,inactive
12,O=C1CCC(N2C(=O)c3ccccc3C2=O)C(=O)N1 (configuration not stated),inactive
13,CCCCC(CC)COC(=O)c1ccc(C(=O)OCC(CC)CCCC)cc1 (configuration not stated),inactive
14,CCNc1ccccc1,inactive
15,O=c1n(CC2CO2)c(=O)n(CC2CO2)c(=O)n1CC1CO1 (configuration not stated),inactive
16,CCn1nc(Cc2ccccc2)cc1C1CCN(C[C@H]2C[C@H](N(C)[C@@H](C(=O)O)C(C)C)C[C@@H]2c2cccc(F)c2)CC1,inactive
17,CCCN(C1CCN(C(=O)C2CCNCC2)CC1)[C@@H]1CCc2ccc(OC)cc2C1,inactive
18,O=C(O)c1cc(N=Nc2ccc(S(=O)(=O)Nc3ccccn3)cc2)ccc1O,inactive
19,C1N2CN3CN1CN(C2)C3,inactive
20,CC(C)=CCC/C(C)=C\CO,inactive
21,Clc1nc(Cl)c(Cl)c(Cl)c1Cl,inactive
22,CCCCC(CC)COC(=O)CCCCCCCCC(=O)OCC(CC)CCCC (configuration not stated),inactive
23,Cn1cnc([N+](=O)[O-])c1Sc1ncnc2nc[nH]c12,inactive
24,O=C(O)c1cccc(Oc2ccccc2)c1,inactive
25,CC/C(=C\C(=N/O)C(N)=O)C(C)[N+](=O)[O-] (configuration not stated),inactive
26,Cc1ccc(C)c(O)c1,inactive
27,O=C(O)CCN(C1(C(=O)NO)CCCC1)S(=O)(=O)c1ccc(Oc2ccc(F)cc2)cc1,inactive
28,O=C(CCCCCCCCc1cccnc1)N1CCC(C=C(c2ccccc2)c2ccccc2)CC1,inactive
29,O=C1OC(=O)C2C3C=CC(C3)C12 (configuration not stated),inactive
